Potency and outcome data for 31 compounds are collected here from PubChem BioAssay (Tox21).

Where “and” joins values, the source holds several entries; their conditions need not be identical. Equal values may be shown once. Results filed as inconclusive are left out. Some structures have more than one record in an assay (separate samples or runs), and their calls can disagree. Calls of active or inactive are those of the source. Unless noted, calls come from the whole dose curve; as a rule, active = well fitted curve in the direction sought with a large enough effect in the repeat runs; inconclusive = weak or mixed curves; inactive = no such curve, though single readings can be large; an effect the other way counts as inactive or inconclusive.

The nature of assay [1]: qHTS assay to identify small molecule agonists of the vitamin D receptor (VDR) signaling pathway - cell viability counter screen (AID 743224). Note: nearly all actives have a fitted effect of over 50% in size. Note: potency is the fitted concentration of half-maximal effect. A digest of the protocol:
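Cytotoxicity counter screen: VDR-bla cells, 16 h compound exposure at 37C, 5% CO2; CellTiter-Glo luminescence, 30 min RT, same wells as bla read.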
A general note: qHTS replaces the single test concentration by a dilution series.

Assay [2] can be described thus: qHTS assay to identify small molecule agonists of the endoplasmic reticulum stress response signaling pathway (AID 1159516; active = well fitted activation curve with a large enough effect in the signal ratio in the repeat runs, not every such curve was filed as active; the % refers to the signal ratio; note: potency is the fitted concentration of half-maximal effect). The procedure, abridged: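 HeLa ESRE-bla reporter line; cpd 5 h, 37 C/5% CO2; LiveBLAzer B/G FRET substrate 2 h RT; ex 405, em 460/530 nm.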
Assay [3] in a line: qHTS assay to identify small molecule agonists of the endoplasmic reticulum stress response signaling pathway - cell viability counter screen (AID 1159517; calls by dose curve; note: nearly all actives have a fitted effect of over 50% in size; note: potency is the fitted concentration of half-maximal effect). The procedure, abridged: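 Steps: seed 1,500 ESRE-bla HeLa cells per well; incubate overnight at 37 C, 5% CO2; add compounds in DMSO for 5 hr; run FRET substrate 2 hr RT; add CellTiter-Glo, wait 30 min, read luminescence.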

A short description of assay [4]: qHTS assay to identify small molecule antagonists of the retinoid-related orphan receptor gamma (ROR-gamma) signaling pathway - cell viability counter screen (AID 1159520). Note: nearly all actives have a fitted effect of over 50% in size. Note: potency is the fitted concentration of half-maximal effect. A digest of the protocol: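 Tet-on ROR gamma CHO cells were given compounds for 2 hr, then doxycycline hyclate at 1 uM final, and incubated 16 hr at 37 C. Viability was measured as ATP content by CellTiter-Glo luminescence.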

Assay [5] addresses Nuclear receptor ROR-gamma (Homo sapiens) (UniProt P51449). Kind of assay: qHTS assay to identify small molecule antagonists of the retinoid-related orphan receptor gamma (ROR-gamma) signaling pathway (AID 1159521; note: nearly all actives have a fitted effect of over 50% in size; note: potency is the fitted concentration of half-maximal effect). The procedure, abridged: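 Screening format: cell-based luciferase reporter in CHO cells with doxycycline-inducible RORγ. Compound pre-exposure lasts 2 h, doxycycline is 1 uM final, induction runs 16 h at 37 C, and ONE-Glo luminescence is read.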

The nature of assay [6]: qHTS assay to identify small molecule agonists of the AP-1 signaling pathway - cell viability counter screen (AID 1159525; calls by dose curve; note: nearly all actives have a fitted effect of over 55% in size; note: potency is the fitted concentration of half-maximal effect). The procedure, abridged: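 Same-well cytotoxicity counter screen of the Tox21 10K library in ME-180 cells. The readout is ATP-dependent luminescence after 5 h compound treatment. Data are normalised to DMSO and tetra n-octyl ammonium bromide controls.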

A short description of assay [7]: qHTS assay to identify small molecule antagonists of the vitamin D receptor (VDR) signaling pathway - cell viability counter screen (AID 743225). Note: nearly all actives have a fitted effect of over 50% in size. Note: potency is the fitted concentration of half-maximal effect. A digest of the protocol: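 In this counter screen, VDR-bla HEK 293T cells receive test compound plus 3 nM final calcitriol for 16 h at 37C. Room-temperature steps of 2 h with the beta-lactamase substrate, then 30 min with CellTiter-Glo, precede the luminescence read.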

Assay [8] can be described thus: qHTS assay to identify small molecule agonists of the NFkB signaling pathway - cell viability counter screen (AID 1159515; calls by dose curve; note: nearly all actives have a fitted effect of over 55% in size; note: potency is the fitted concentration of half-maximal effect). The procedure, abridged:
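ME-180 NFkB-bla cells, 2,000/well; overnight attach; compound 5 hr, 37 C/5% CO2; LiveBLAzer substrate 1.5 hr RT; then CellTiter-Glo in same wells, 30 min RT, luminescence read.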

Assay [9] in a line: qHTS assay to identify small molecule agonists of the AP-1 signaling pathway (AID 1159526; calls by dose curve).
Assay [10] addresses Retinoic acid receptor RXR-alpha (Homo sapiens) (UniProt P19793). Kind of assay: qHTS assay to identify small molecule agonists of the RXR signaling pathway (AID 1159527; calls by dose curve; note: nearly all actives have a fitted effect of over 35% in size). A digest of the protocol:
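Fluorescence ratio readout (460 vs 530 nm) from GeneBLAzer RXR-alpha HEK 293T cells after 16 hr compound treatment; cells seeded 5 hr beforehand in low-serum, charcoal-stripped medium.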

Sequence of Retinoic acid receptor RXR-alpha (Homo sapiens) (P19793 whole entry, looked up): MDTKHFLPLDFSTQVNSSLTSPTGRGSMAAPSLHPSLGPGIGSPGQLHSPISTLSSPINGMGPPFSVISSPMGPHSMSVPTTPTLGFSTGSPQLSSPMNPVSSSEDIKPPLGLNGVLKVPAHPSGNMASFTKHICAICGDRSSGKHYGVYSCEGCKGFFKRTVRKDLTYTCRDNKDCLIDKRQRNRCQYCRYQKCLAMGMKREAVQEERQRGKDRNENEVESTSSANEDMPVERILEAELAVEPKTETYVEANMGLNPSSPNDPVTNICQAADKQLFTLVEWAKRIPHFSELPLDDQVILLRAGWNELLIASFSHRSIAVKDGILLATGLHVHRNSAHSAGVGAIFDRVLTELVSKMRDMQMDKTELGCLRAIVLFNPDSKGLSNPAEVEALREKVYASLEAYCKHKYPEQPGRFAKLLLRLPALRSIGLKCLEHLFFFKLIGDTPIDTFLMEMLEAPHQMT

For the compound `O=c1[nH]c2ccccc2n1C1CCN(CCCC(c2ccc(F)cc2)c2ccc(F)cc2)CC1`, the Potency is 21.9 µM (active) in assay [1]; 49 µM (active) and 23.9 µM (active) in [3]; 24.3 µM (active) and 29.8 µM (active) in assay [4]; 19.3 µM (active) and 23.7 µM (active) in assay [5]; 19.5 µM (active) in [6]. In assay [2], the Potency result was “inactive”.
In the case of `COC12CC[C@@]3(C[C@@H]1C(C)(O)C(C)(C)C)[C@H]1Cc4ccc(O)c5c4[C@@]3(CCN1CC1CC1)[C@H]2O5` (stereo partly drawn), in [7], the Potency entry is “inactive”. The Potency in assay [8] is 54.6 µM (active); in assay [5], 54.1 µM (active); in [6], 54.6 µM (active).
Turning to `ClCc1ccc(Cl)cc1Cl`, the Potency entry in assay [1], in [7], in [8], in assay [6] and in assay [9] was “inactive” each time. Besides, the result in assay [10] was inactive.
Consider `N#CNC#N`, for which the Potency result in assay [1], in assay [2], in assay [3], in assay [4], in [5] and in assay [6] was “inactive” each time. For the same compound, the Potency entry in [9] was “inactive”. Moreover, the result in assay [10] was inactive.
On to `[Cl][Sb]([Cl])[Cl]`, for which the Potency entry in assay [1], in [2], in [3] and in assay [6] was “inactive” throughout. Also, the values for the Potency in assay [4] and in assay [5] were 48.6 µM (active) and 5.45 µM (active), respectively.
Turning to `CN(C)C(=S)[S-].CN(C)C(=S)[S-].[Cu+2]`, the Potency was 1.5 µM (active) in assay [1], 4.74 µM (active) in assay [7], 4.74 µM (active) in assay [8] and 6.7 µM (active) in [6].
Turning to `NNC(=O)c1ccccc1`, the Potency result in [7], in [2], in assay [3], in assay [4], in [5] and in [6] was “inactive” each time. The Potency entry in [9] was “inactive”. Also, the call in assay [10] was inactive.
Consider `FC(F)(F)c1cccc(C2=CCN(CCc3ccc4ccccc4c3)CC2)c1`, for which the Potency result in assay [7], in assay [2], in assay [3], in assay [4], in assay [5] and in assay [6] was “inactive” in each case. Also, in assay [10], the call was inactive.
For `BrCBr`, the Potency result in assay [1], in assay [7], in [2], in [3], in assay [4] and in [6] was “inactive” throughout. The Potency entry in assay [9] was “inactive”. Also, in assay [10], the result was inactive.
As for `S=C(SSC(=S)N1CCCCC1)N1CCCCC1`, the Potency in [1] is 0.168 µM (active); in [4], 0.188 µM (active); in assay [5] it was 0.15 µM (active). Besides, the Potency result in assay [2] and in assay [3] was “inactive” throughout.
`C=CC(=O)OCCCCOC(=O)C=C`: the Potency result in assay [7] and in assay [8] was “inactive” throughout.
Take `C[C@@H]1O[C@@H](O[C@H]2C[C@@H](O)[C@]3(CO)[C@H]4[C@H](O)C[C@]5(C)[C@@H](C6=CC(=O)OC6)CC[C@]5(O)[C@@H]4CC[C@]3(O)C2)[C@H](O)[C@H](O)[C@H]1O`: the Potency was 16.5 nM (active) and 75 nM (active) in [1]; 16.5 nM (active) and 107 nM (active) in assay [7]; 0.0261 µM (active) in [8]. Also, the Potency result in [6] and in assay [9] was “inactive” throughout.
On to `CC(C)OS(C)(=O)=O`, for which the Potency entry in assay [1], in assay [2], in assay [3], in [4], in assay [6] and in assay [9] was “inactive” each time. In addition, in assay [10], the outcome was inactive.
`CCN`: the Potency entry in assay [2], in [3], in assay [4], in assay [5], in assay [6] and in assay [9] was “inactive” throughout. In addition, in assay [10], the call was inactive.
Take `BrC(Br)Br`: the Potency result in assay [1], in assay [7], in assay [2], in [3], in assay [4] and in [5] was “inactive” each time. The Potency result in assay [6] and in assay [9] was “inactive” throughout.
Consider `Cc1cc(C)c(C2=C(OC(=O)CC(C)(C)C)C3(CCCC3)OC2=O)c(C)c1`, for which the Potency entry in assay [1], in assay [7], in [2], in assay [3], in assay [4] and in [5] was “inactive” throughout. The Potency result in assay [6] and in [9] was “inactive” throughout. Besides, in [10], the compound was called inactive.
`ClC(Cl)=C(Cl)Cl`: the Potency entry in assay [1], in assay [7], in assay [2], in assay [3], in [4] and in assay [5] was “inactive” throughout. Moreover, the Potency entry in [6] and in assay [9] was “inactive” in each case. Further, the compound was classed as inactive in assay [10].
Consider `CC(C)(C)OO`, for which the Potency result in [1], in [7], in assay [2], in assay [3], in assay [4] and in [5] was “inactive” each time. Besides, the Potency result in assay [6] and in assay [9] was “inactive” each time. For the same compound, the result in assay [10] was inactive.
Take `COc1ccc(/C(=C/C(=O)N2CCOCC2)c2ccc(Cl)cc2)cc1OC`: the Potency result in assay [1], in [7], in [2], in assay [3], in assay [4] and in assay [5] was “inactive” in each case. The Potency entry in assay [6] and in assay [9] was “inactive” throughout.
For `Clc1ccc(CCC(Cn2ccnc2)Sc2c(Cl)cccc2Cl)cc1` (stereo not drawn), the Potency in assay [8] was 23.9 µM (active); in assay [6] it was 26.8 µM (active).
Take `C1CCC2CCCCC2C1` (stereo not drawn): the Potency result in [1], in [2], in [3], in assay [4], in assay [5] and in assay [9] was “inactive” in each case. Besides, in assay [10], the call was inactive.
Take `CC(c1ccc(O)cc1)c1ccc(O)cc1`: the Potency result in assay [1], in [7], in assay [2], in [3], in [4] and in [6] was “inactive” throughout. In addition, the Potency result in assay [9] was “inactive”. In addition, the Potency result in [5] is “inactive and 61.1 µM (active)”. For the same compound, in [10], the result was inactive.
With `Clc1ccc(C(c2ccc(Cl)cc2)C(Cl)(Cl)Cl)cc1`, the Potency was 55.3 µM (active) and 43.6 µM (active) and inactive in assay [1]; 55.3 µM (active) in assay [8]; 61.6 µM (active) in [5]; 34.9 µM (active) and 38.9 µM (active) in [6]. The Potency entry in assay [7] is “inactive”.
Turning to `Cc1cc(C)cc(OP(=O)(Oc2cc(C)cc(C)c2)Oc2cc(C)cc(C)c2)c1`, the Potency entry in assay [7], in assay [2], in assay [3], in [4], in assay [5] and in [6] was “inactive” each time. Besides, the Potency result in assay [9] was “inactive”.
Turning to `CC(C)CC(C)N` (stereo not drawn), the Potency entry in assay [1], in assay [2], in [4], in assay [5], in assay [6] and in assay [9] was “inactive” throughout. Also, the compound was called inactive in assay [10].
In the case of `COc1cc(N)c(Cl)cc1C(=O)NC1CN2CCC1CC2` (stereo not drawn), the Potency entry in assay [1], in [7], in assay [3], in assay [4], in assay [5] and in assay [6] was “inactive” each time. Moreover, the Potency result in assay [9] is “inactive”. The result in [10] was inactive.
With `CCOC(=O)C1(c2ccccc2)CCN(CCC(C#N)(c2ccccc2)c2ccccc2)CC1`, the Potency result in assay [1], in assay [7], in [3], in assay [4], in assay [6] and in [9] was “inactive” each time. For the same compound, in assay [5], the Potency was 18.8 µM (active).
As for `Cc1cc(SCc2sc(-c3ccc(C(F)(F)F)c(F)c3)nc2C)ccc1OCC(=O)O`, the Potency in assay [1] was 49 µM (active). Further, the Potency result in [2], in [5] and in [6] was “inactive” in each case.
Take `CC(=O)[O-].[Tl+]`: the Potency entry in assay [1], in assay [2], in assay [3], in assay [4], in assay [6] and in [9] was “inactive” each time.
With `O=c1[nH]c2ccccc2n1CCCN1CCC(n2c(=O)[nH]c3cc(Cl)ccc32)CC1`, the Potency result in [1], in [7], in assay [2], in assay [3], in [4] and in assay [6] was “inactive” in each case.
As for `CC(=O)[O-].CC(=O)[O-].O.O.[Cd+2]`, the Potency is 1.21 µM (active) in assay [1], 15.3 µM (active) in assay [7] and 0.216 µM (active) in [2]. In assay [4], the Potency result is “inactive”.
